Source: PubChem BioAssay (National Center for Advancing Translational Sciences (NCATS))
Nrf2 inh: Nrf2 qHTS screen for inhibitors. AID 504444, 2011. hit rate 2.1% among 360,000. A549 ARE-Fluc reporter, luciferase luminescence, 18-24 h. Potency, µM (doses to about 46 µM), for the others: at the top dose activity change, negative = inhibition, actives largely listed as inhibitors; also: potency is read from the fitted curve at half-maximal effect; % is scaled to controls: 0 for no effect and ±100 for the full control effect; nearly all actives have a fitted effect of over 60% in size
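A549 ARE_Fluc cells, 5000/well, 5% FBS OPTI-MEM; compounds in dose-response, 18-24 h at 37 °C/5% CO2; CellTiter-Fluor viability read (Ex 405/Em 525), then BugLite luciferase luminescence = Nrf2 activity.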
IL-2 act: qHTS of IL-2 Activators; IL-2 activation reporter assay, cell-based qHTS; stimulated with anti-CD3/CD4/CD28 beads; in transgenic mouse T cells; activation, % (series mostly up to about 46 µM); hit rate 0.065% among 360,000; in the data active = activation above about 50%; inconclusive = mostly about 30% to 49%; also: 0% is about no effect
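Readout: EGFP and DsRed signals by fluorescent plate cytometry. Unstimulated transgenic mouse T cells received compound 60 min before antibody-bead stimulation, then incubated 18 h at 37 degrees C.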
p53 reactivation: qHTS assay for re-activators of p53 using a Luc reporter. hit rate 0.063% among 320,000. Potency, µM (doses to about 92.2 µM), for the others: at the highest dose activity change, positive = activation, usual class: activators. H1299 p53-A138V BP100-luciferase reporter, luminescence, 24 h. AID 504706, 2011; also: potency is read from the fitted curve at half-maximal effect; % of control where 0% means no effect; nearly all actives have a fitted effect of over 45% in size
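p53-null H1299 cells stably carrying temperature-sensitive p53-A138V and a BP100-luciferase reporter were pinned with compounds (4-point, 1:5 series) and held 24 hrs at 37 deg C. Luminescence was read 10 min after detection reagent.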
BRCA1 expr up: qHTS Assay to Identify Small Molecule Activators of BRCA1 Expression; MCF7-BRCA1-FFLuc reporter, luminescence, 48 h; response scale: scaled: vehicle 0%, 10 µM genistein 100%; Potency, µM (doses to about 46.1 µM), without a hit: at the highest dose activation, most hits filed as activators; hit rate 1.1% among 380,000; AID 624202, 2012; also: potency is read from the fitted curve at half-maximal effect; nearly all actives have a fitted effect of over 80% in size
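48 h compound treatment of MCF7-BRCA1-FFLuc cells (phenol-red free MEM, 37 °C), then 15 min with luciferase substrate and luminescence imaging.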
Nrf2 ARE act: qHTS of Nrf2 Activators. AREc32 ARE-luciferase reporter (MCF7-derived line), luminescence, 24 h. Potency, µM (titrated, usually from 46.1 µM), without a hit: at the highest dose activation, usual class: activators. hit rate 0.31% among 410,000; also: potency is read from the fitted curve at half-maximal effect; % of control where 0% means no effect; nearly all actives have a fitted effect of over 65% in size
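ARE activation measured as luciferase luminescence (Steady-Glo, 30 min RT) in AREc32_Fluc cells after 24 hr compound exposure at 37 deg C, 5% CO2; cells seeded overnight at 1000/well in OPTI-MEM, 5% FBS.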
A549 tox: Nrf2 qHTS screen for inhibitors: counterscreen for cytotoxicity; A549 ARE-Fluc cells, CellTiter-Fluor viability, 18-24 h; Potency, µM (top dose mostly 46 µM), without a hit: at the top dose activity change, negative = cytotoxicity, hits mostly inhibitors; hit rate 0.16% among 390,000; also: potency is read from the fitted curve at half-maximal effect; % is scaled to controls: 0 for no effect and ±100 for the full control effect
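Cytotoxicity counterscreen: CellTiter-Fluor fluorescence was measured in A549 ARE_Fluc cells after 18-24 h of compound exposure in a concentration series. The subsequent BugLite luminescent read reports ARE-luciferase activity.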
Starred values were filed as active, the others as inactive; ? = inconclusive; · = no result shown. A selection: hits, their analogues and other compounds. The true share with any hit is near 3.2%. Unless noted, calls follow the shape of the dose curve; as a rule, active = well fitted curve in the direction sought with a large enough effect; inconclusive = small, poorly fitted or top-dose-only effect, or another doubt; inactive = no such curve, though single readings can be large; an effect the other way counts as inactive or inconclusive.

SMILES	Nrf2 inh	IL-2 act	p53 reactivation	BRCA1 expr up	Nrf2 ARE act	A549 tox
O=C(Nc1nc(-c2ccc3c(c2)OCCO3)cs1)c1ccc(Br)o1	·	1	·	5%	9%	·
Cn1nnnc1SCc1ccc(C(=O)Nc2ccc(Br)cc2)cc1	?	0	12%	10µM*	4%	-12%
O=[N+]([O-])c1cc(-c2nc(-c3ccccc3)no2)ccc1N1CCOCC1	23µM*	·	·	-21%	7%	0%
CCCSc1nnc2[nH]c(=O)cc(C)n12	·	·	·	·	0%	1%
COc1ccc(OCC(=O)Nc2nnc(S(=O)(=O)N3CCc4ccccc43)s2)cc1	?	·	·	·	7%	9%
CCN1CCN(C(=O)CS(=O)(=O)Cc2nc(-c3ccccc3C)oc2C)CC1	-7%	1	-10%	5%	0%	-1%
CCCc1nn2c(=O)cc(COC(=O)c3cccc(NC(=O)CCc4ccccc4)c3)nc2s1	·	·	·	·	?	-2%
CCn1nc(C)c2c(-c3ccccc3)cc(=O)n(C(C)C(=O)NCCc3ccccc3)c21 (stereo unspecified)	18µM*	·	·	·	5%	-11%
Cc1csc2ncnc(N3CCN(C(=O)Nc4ccc(OC(F)(F)F)cc4)CC3)c12	23µM*	0	-3%	-34%	4%	?
CCN(CC(=O)Nc1ccc(NC(C)=O)cc1)C(=O)/C=C/c1ccco1	-12%	-1	11%	-4%	0%	0%
O=c1oc2ccccc2cc1-c1nc2c(s1)CCc1ccccc1-2	?	?	?	-17%	4µM*	?
Cc1ccc(NC(=O)c2nc(-c3ccncc3)no2)c(Cl)c1	?	·	·	·	0%	12%
O=C(CCSCc1ccccc1F)N1CCN(c2ccccn2)CC1	?	-3	23%	10µM*	-1%	7%
COc1ccc(C2CC(O)(c3ccccc3)Oc3cc(OC)c(OC)c(OC)c32)cc1 (stereo unspecified)	?	-1	3%	-20%	-1%	?
Cc1oc2ccc(O)c(CN3CCCC(C)C3)c2c1C(=O)Nc1ccccc1 (stereo unspecified)	11%	·	·	·	6%	7%
COc1ccc(-c2cc(-c3cc(F)ccc3O)[nH]n2)cc1OC	2%	-4	8%	10µM*	8%	-21%
O=C(COc1ccc(-c2ccccc2)cc1)N1CCCC1	19%	-2	-3%	13µM*	4%	-4%
Cc1nc2nncn2c(NCc2ccc(F)cc2)c1C	8.2µM*	·	·	·	3%	0%
O=C(CNC1CCCCC1)Nc1cccc([N+](=O)[O-])c1	-18%	0	·	38%	5%	-4%
CC1CC1c1ccc(/C=C(\C#N)C(=O)Nc2ccc(Cl)cc2)o1 (stereo unspecified)	?	-5	?	44%	6.3µM*	-11%
CC1CN(c2ncnc3c2c(-c2ccccc2)cn3-c2ccc(F)cc2)CC(C)O1 (stereo unspecified)	18µM*	-4	-1%	0%	3%	?
Cc1nc(-c2ccc(Cl)cc2)sc1CCNC(=O)C(=O)Nc1ccc2c(c1)OCCO2	·	·	·	·	3%	-20%
CCc1cccc(CC)c1NC(=O)CSc1nc2ccc(N3C(=O)C4C(C3=O)[C@H]3C=C[C@@H]4C3)cc2s1 (stereo partly specified)	13µM*	-5	-5%	-48%	0%	-10%
